Bioassay records from PubChem BioAssay.
An excerpt weighted towards active compounds, which were near 6.3% of everything screened.
tim23-1 inh = inhibits growth of tim23-1 mutant yeast | S. cerevisiae tim23-1 growth, BacTiter-Glo luminescence, 24 h | inhibition, % at 20 µM | hit rate 1.3% among 330,000 | AID 463212;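 active = growth inhibition of the mutant yeast at or above 50%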;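 note: temperature-sensitive mutant grown at 25 °C; plate controls were DMSO-treated mutant yeast for no effect and medium wells lacking yeast for full effect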
tim10-1 inh = growth inhibitors of tim10-1 mutant yeast; inhibition, % at 20 µM; S. cerevisiae tim10-1 ts strain growth, BacTiter-Glo, 24 h; hit rate 2.2% among 330,000; AID 463190;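 active = inhibition of at least 40%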;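 note: mutant grown at 25 °C; 0% = DMSO wells with yeast and 100% = wells holding no yeast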
Mdm2 MdmX PPI = inhibitors of human Mdm2/MdmX interaction; O15151+Q00987; SaOS-2 split-luciferase Mdm2/MdmX complementation, luminescence; inhibition, % at 8 µM; hit rate 3% among 330,000;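 active = inhibition of at least 50% at 8 µM in the primary screen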
Target sequence (O15151 whole entry, looked up): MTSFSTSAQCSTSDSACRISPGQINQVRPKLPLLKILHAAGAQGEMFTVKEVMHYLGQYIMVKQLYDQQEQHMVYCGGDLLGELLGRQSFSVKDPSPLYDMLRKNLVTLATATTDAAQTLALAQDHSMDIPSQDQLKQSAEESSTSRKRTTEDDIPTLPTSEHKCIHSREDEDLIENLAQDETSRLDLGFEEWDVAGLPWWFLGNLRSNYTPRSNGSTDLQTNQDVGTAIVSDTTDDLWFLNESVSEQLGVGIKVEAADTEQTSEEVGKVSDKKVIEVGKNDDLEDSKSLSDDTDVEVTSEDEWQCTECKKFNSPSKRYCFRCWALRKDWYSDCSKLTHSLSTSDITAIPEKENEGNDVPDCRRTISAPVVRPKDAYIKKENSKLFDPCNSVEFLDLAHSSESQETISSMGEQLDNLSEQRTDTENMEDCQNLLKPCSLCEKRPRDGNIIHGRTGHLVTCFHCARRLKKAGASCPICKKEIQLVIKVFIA
Target sequence (Q00987 whole entry, looked up): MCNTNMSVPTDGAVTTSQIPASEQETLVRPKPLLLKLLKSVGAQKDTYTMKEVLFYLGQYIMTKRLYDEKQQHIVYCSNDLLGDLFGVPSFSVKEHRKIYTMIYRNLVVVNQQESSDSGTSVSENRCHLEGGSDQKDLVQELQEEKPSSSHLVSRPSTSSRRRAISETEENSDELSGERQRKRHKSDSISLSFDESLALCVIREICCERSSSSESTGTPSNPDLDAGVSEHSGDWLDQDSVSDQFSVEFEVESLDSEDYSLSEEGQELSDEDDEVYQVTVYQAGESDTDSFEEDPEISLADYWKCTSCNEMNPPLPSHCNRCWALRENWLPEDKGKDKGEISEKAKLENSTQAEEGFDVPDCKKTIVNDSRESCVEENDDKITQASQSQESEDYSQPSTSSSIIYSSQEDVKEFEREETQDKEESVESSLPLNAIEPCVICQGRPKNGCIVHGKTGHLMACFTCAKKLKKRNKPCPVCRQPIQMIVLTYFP
TIM10 inh = growth inhibitors of TIM10 yeast strain | S. cerevisiae TIM10 strain growth, BacTiter-Glo luminescence, 24 h | inhibition, % at 10 µM | hit rate 1.4% among 330,000;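 active = inhibition of 40% or more at the single tested concentration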;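 note: wild-type TIM10 isogenic control strain grown at permissive 25 °C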
MPTP block = inhibitors of mitochondrial permeability transition pore; AID 602449; hit rate 1.4% among 360,000; isolated mouse mitochondria, Ca2+ swelling absorbance, 30 min; inhibition, % at 10 µM;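 active = inhibition of 50% or more, scaled per plate between neutral and stimulator controls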;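 note: 0% = DMSO wells given calcium and 100% = 1 mM EGTA wells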
tim10-1 conf = tim10-1 yeast growth inhibition, confirmed | shares compounds with tim10-1 inh | S. cerevisiae tim10-1 ts strain growth, BacTiter-Glo, 24 h | inhibition, % at 20 µM | hit rate 56% among 7,400;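 active = inhibition of yeast growth at or above a set limit in either of two repeat tests at 20 µM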;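 note: tim10-1 mutant grown at permissive 25 °C to find synthetic lethal compounds; 0% = DMSO yeast wells and 100% = medium wells without yeast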
TIM10 conf = confirmation of TIM10 yeast growth inhibitors; shares compounds with TIM10 inh; S. cerevisiae tim10 strain growth, BacTiter-Glo luminescence, 24 h; inhibition, % at 10 µM; hit rate 63% among 4,600;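 active = inhibition of yeast growth at or above a set limit in either of two replicates at 10 µM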;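 note: this counterscreen used the strain with wild-type TIM10; 0% = yeast with DMSO and 100% = medium wells lacking yeast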
tim23-1 conf = confirmation of tim23-1 mutant yeast growth inhibitors. inhibition, % at 20 µM. hit rate 83% among 4,400. shares compounds with tim23-1 inh. S. cerevisiae tim23-1 growth, BacTiter-Glo luminescence, 24 h;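 active = inhibition above about 39% in either of two replicate wells at 20 µM, limit read from the data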;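 note: temperature-sensitive tim23-1 mutant grown at 25 °C; 0% = DMSO wells with yeast and 100% = medium wells without yeast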
Mdm2 MdmX conf = human Mdm2/MdmX binding inhibition, confirmed. shares compounds with Mdm2 MdmX PPI. luminescent assay. inhibition, % at 8 µM. hit rate 55% among 10,000. AID 489028; in the data active = inhibition above about 40%
Full FLuc ctr = full-length luciferase inhibition in Mdm2/MdmX counter-screen; shares compounds with Mdm2 MdmX PPI; SaOS-2 full-length luciferase counterscreen, luminescence; inhibition, % at 8 µM; hit rate 77% among 6,200; AID 504607;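 active = mean inhibition at 8 µM reaching about 37%, which flags the compound as non-specific, limit read from the data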;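 note: p53-null SaOS-2 cells with luciferase driven by a doxycycline-inducible promoter; compound on cells about two nights before reading with doxycycline added after day one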
Rh123 counter = Rhodamine 123 counter-screen of mitochondrial pore hits. shares compounds with MPTP block. isolated mitochondria, membrane potential, Rhodamine 123 fluorescence. inhibition, % at 10 µM. hit rate 78% among 5,000; in the data active = inhibition above about 22%;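 note: 0% = DMSO vehicle and 100% = positive control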
Numbers without * were called inactive; x = no result given; + = active, no number.

SMILES	tim23-1 inh	tim10-1 inh	Mdm2 MdmX PPI	TIM10 inh	MPTP block	tim10-1 conf	TIM10 conf	Mdm2 MdmX conf	Full FLuc ctr	others
CCn1nc(/C=C/c2ccccc2)nc2c(=O)n(C)c(=O)nc1-2	93.0*	92.6*	97.4*	95.9*	1.4	94.6*	97.7*	85.1*	24.6	tim23-1 conf=91.3*
COc1cc(/C=C(/C)[N+](=O)[O-])ccc1OCc1ccccc1Cl	52.3*	49.0*	94.5*	51.5*	13.4	35.6*	43.5*	100.2*	51.4*	tim23-1 conf=71.2*
COc1ccc(N2C(=O)NC(=O)/C(=C\c3ccc([N+](=O)[O-])s3)C2=O)cc1	43.2	67.9*	12.3	80.9*	55.5*	71.4*	38.3*	x	x	Rh123 counter=-13.1
O=C1C2CC(CN3CCCCC23)C2CCCCN12 (stereo unspecified)	x	x	x	x	-2.0	x	x	x	x
COc1cccc(C(c2nnnn2Cc2ccccc2)N2CCC3(CC2)C(=O)NCN3c2ccccc2)c1OC (stereo unspecified)	x	x	x	x	1.6	x	x	x	x
Cc1ccc(S(=O)(=O)NP(=O)(Oc2ccccc2)Oc2ccccc2)cc1	8.0	-5.8	12.0	-3.7	-1.7	x	x	x	x
CC(C)(C)n1nnnc1C(c1cccs1)N1CCC2(CC1)C(=O)NCN2c1ccccc1 (stereo unspecified)	x	x	x	x	-2.5	x	x	x	x
Oc1c(Cl)c(Cl)c(Cl)c(Cl)c1Cl	39.3	46.8*	-13.2	39.5	72.9*	30.8*	x	x	x	Rh123 counter=88.2*
c1ccc(C2(N3CCCCC3)CCCCC2)cc1	11.9	6.4	10.1	0.3	-1.0	x	x	x	x
C/C=C(\C)C(=O)N[C@@H](c1ccccc1)[C@@H](O)C(=O)O[C@H]1C[C@@]2(O)[C@@H](OC(=O)c3ccccc3)C3[C@](C)(C(=O)[C@H](OC(C)=O)C(=C1C)C2(C)C)[C@@H](O)C[C@H]1OC[C@@]31OC(C)=O (stereo partly specified)	18.3	11.4	34.5	0.6	0.5	x	x	x	x
COC(=O)C(O)(c1ccc(NC(=S)NC(=O)c2ccc(Cl)cc2Cl)c(C)c1)C(F)(F)F (stereo unspecified)	58.5*	52.9*	19.4	23.1	85.6*	36.9*	x	x	x	tim23-1 conf=57.6*;Rh123 counter=85.6*
C[C@@H]1COc2cccc(N3CCN(C)CC3)c2S(=O)(=O)N1	x	x	x	x	1.6	x	x	x	x
CC(=O)OC[C@]12CCC(C)=C[C@H]1O[C@@H]1[C@H](O)[C@@H](OC(C)=O)[C@@]2(C)[C@]12CO2	25.7	54.3*	100.3*	26.3	-0.9	48.7*	x	100.3*	0.1
CN(C)P1(=O)N(C)CCN1C	x	x	x	x	0.6	x	x	x	x
CN1C(=O)/C(=C/c2cccn2-c2ccc3ccccc3c2)C(=O)NC1=S	65.9*	55.7*	100.5*	46.0*	4.4	52.7*	48.9*	23.6	x	tim23-1 conf=63.7*
NC(Cc1ccc(F)cc1)c1csc(Nc2ccccn2)n1 (stereo unspecified)	x	x	x	x	3.6	x	x	x	x
O=P(Nc1ccccc1Cl)(c1ccccc1)c1nc2c(s1)CCCC2 (stereo unspecified)	35.5	37.2	17.0	41.2*	1.8	x	21.3	x	x
CC(C)C[C@@H]1COc2cc(N3CCN(C)CC3)ccc2S(=O)(=O)N1	x	x	x	x	0.9	x	x	x	x
N#Cc1cc2c(nc1SCC(=O)Nc1ccc(Cl)cc1)C1CCN2CC1	6.2	-1.2	-84.3	3.9	1.2	x	x	x	x
CC[n+]1c(/C=C/C=C/c2ccc(N(C)C)cc2)sc2ccccc21	83.5*	85.4*	88.1*	82.1*	133.5*	89.8*	74.0*	83.8*	17.2	tim23-1 conf=82.3*;Rh123 counter=71.1*
N#CC(C#N)=NNc1ccc(-n2ccc(C(F)(F)F)n2)cc1	51.0*	49.9*	93.9*	47.6*	77.9*	59.3*	23.4	73.1*	31.2	tim23-1 conf=61.2*;Rh123 counter=81.7*
Cc1ccc(/C=C2\C(=O)NC(=S)N(c3ccc(F)cc3)C2=O)s1	54.6*	69.9*	79.9*	43.1*	14.3	36.0*	37.8*	4.4	x	tim23-1 conf=72.0*
N#Cc1cc2c(nc1SCC(=O)Nc1cc(Cl)ccc1Cl)C1CCN2CC1	21.0	40.4*	84.1*	11.3	4.9	22.6	x	98.7*	21.1
FC(F)(F)c1ccc(-c2ccc3c(c2)CNCc2cnnn2-3)cc1	x	x	x	x	0.5	x	x	x	x
O=C1NCN(c2ccccc2)C12CCN(C(c1ccccc1OC(F)(F)F)c1nnnn1-c1ccc3c(c1)OCCO3)CC2 (stereo unspecified)	x	x	x	x	1.6	x	x	x	x
SMILES	tim23-1 inh	tim10-1 inh	Mdm2 MdmX PPI	TIM10 inh	MPTP block	tim10-1 conf	TIM10 conf	Mdm2 MdmX conf	Full FLuc ctr	others
CC(C)(C)c1cc([N+](=O)[O-])cc(C(C)(C)C)c1O	43.4	48.8*	88.4*	25.5	x	44.0*	x	39.0	x
CCN(CC)c1ccc(N=Cc2c(O)n(-c3ccccc3)c(=O)[nH]c2=O)cc1	19.6	26.8	9.4	41.0*	3.5	x	18.9	x	x
CCN1/C(=C\C=C\C2=[N+](CC)c3ccccc3C2(C)C)C(C)(C)c2ccccc21	57.7*	42.0*	97.1*	46.5*	+	27.7	26.9	96.2*	7.5	tim23-1 conf=40.0*;Rh123 counter=83.8*
O=C1NCN(c2ccccc2)C12CCN(C(CCc1ccccc1)c1nnnn1C1CCCCC1)CC2 (stereo unspecified)	x	x	x	x	2.0	x	x	x	x
NC(=O)c1cc([N+](=O)[O-])cc([N+](=O)[O-])c1	x	x	x	x	0.5	x	x	x	x
Clc1ccc(C[n+]2c(-c3ccccc3)cc(-c3ccccc3)cc2-c2ccccc2)cc1	30.9	44.8*	89.9*	36.9	23.3	37.7*	x	83.8*	18.7
CCOC(=O)c1cccc(C2=C(CNC(=O)c3ccc([N+](=O)[O-])cc3)[C@H]3CC[C@@H](C2)N3Cc2ccccc2)c1	x	x	x	x	-2.2	x	x	x	x
C=C(C=O)CC1CC(O)[C@]2(C)OC3CC4OC5C[C@]6(C)O[C@]7(C)CCC8OC9C[C@]%10(C)OC%11C(C)=CC(=O)OC%11CC%10OC9C[C@@H](C)C8OC7CC6O[C@]5(C)CC5OC5C4OC3CC2O1 (stereo partly specified)	-6.7	59.1*	98.9*	-13.5	-1.1	29.1*	x	100.0*	0.7
CCCCC1(CCCC)C(=O)NC(=Nc2cccc(C)c2)NC1=O	29.6	40.1*	18.1	9.5	91.9*	26.4	x	x	x	Rh123 counter=92.6*
CCOc1ccc(-n2c(O)c(C=Nc3ccc(N(CC)CC)cc3)c(=O)[nH]c2=O)cc1	8.6	12.1	0.6	-10.9	2.0	x	x	x	x
Cc1ccc(/C=C2\C(=O)NC(=S)N(c3ccccc3F)C2=O)s1	x	x	x	x	46.2	x	x	x	x
